Growth data for 40 compounds are collected here from PubChem BioAssay (NCI).

Structures are written as SMILES. Several values for one entry are separate records, joined by “and”; a condition that tells them apart may be missing. Identical values can stand only once. About 83,000 compounds went through this panel and 20% of them were active in at least one assay; those are over-represented in the sample as a whole.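 Method: cells in 96-well plates; compound added at one concentration; 48 h incubation; percent growth measured; values under 10 scored active.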 A number with no mark means an inactive call. Activity calls are given as the source filed them.

The subject of the test is TK-10 renal. In words: NCI-60 one-dose screen, 48 h (100 = growth as untreated, 0 = no growth, -100 = all killed). Particulars: 10 µM unless noted. As for the experimental part:
Growth inhibition of the TK-10 human tumor cell line is measured as a screen for anti-cancer activity. Cells are grown in 96 well plates and exposed to the test compound for 48 hours. Compounds are tested at a single concentration, which is 10^-5 M for most compounds. The reported endpoint is percent growth (GI% or GIPRCNT), where numbers from 0 - 100% represent growth inhibition, and numbers from -100% - 0 represent cell death. For example, a value of 40 represents 60% growth inhibition. A value of 0 means no net growth occurred over the course of the experiment. A value of -40 indicates 40% of cells at the beginning of the experiment died by the end of the experiment. A value of -100 means all cells are dead at the end of the experiment.
NCI-60 Human Tumor Cell Lines Screen was performed using the standard one-dose NCI protocol, which is described in more detail at https://dtp.cancer.gov/discovery_development/nci-60/default.htm.
Compounds with GIPRCNT values below 10 were considered active. Activity score was based on GIPRCNT using the following formula: […]
Score is 0 for GIPRCNT values of 100 or above, 50 for GIPRCNT values of 0, and 100 for GIPRCNT values of -100.
On to `CSc1nc(C)c(C(=O)CCN2CCN(c3ccccn3)CC2)s1`, for which the growth is 118%. Then `NC(=S)N/N=C/c1ncccc1O`, with 71.2%; and `Clc1ccc(Cc2nc3ccccc3s2)cc1`, with 119%.

For the compound `CCCCCCC1N=C(N)N=C(N)N1c1cccc(Cl)c1` (stereo not given), the growth was 67.6%. As to `C/C=C/c1cc2c(c(=O)o1)C(=O)[C@@H](O)[C@H](C)O2`, the growth is 5.77% (active).

As to `Nc1nc2ncc(CNc3ccc(C(=O)NC(CCC(=O)NC(CCC(=O)NC(CCC(=O)NC(CCC(=O)NC(CCC(=O)O)C(=O)O)C(=O)O)C(=O)O)C(=O)O)C(=O)O)cc3)nc2c(=O)[nH]1` (stereo not given), the growth is 119%. Under `COc1cc(/C=C/C(=O)CC(=O)/C=C/c2ccc(O)c(OC)c2)ccc1O` stands 69.7%; under `Cc1cc(C)c([I+]c2c(C)cc(C)cc2C)c(C)c1`, 12.7%. Consider `O=[N+]([O-])/C(=C/c1ccccc1)c1ccccc1`, for which the growth is 89.5%. For `CCC(C)(O)Cc1ccc(Cl)cc1` (stereo not given), the growth is 97.6%.

Take `O=C1c2ccccc2C(=O)c2c(O)c(Cl)cc(O)c21`: the growth was 89.4%. Then `CCOC(=O)C1C(C(C)C)C2(C#N)C(=N)OC1(C)C2(C#N)C#N` (stereo not given), with 5.66% [100 µM] (active) and -73.8% [100 µM] (active); and `CC1(C)OCC(COC(c2ccccc2)(c2ccccc2)c2ccccc2)O1` (stereo not given), with 88.5%; and `O=C(O)c1cc2c(s1)C(=O)c1sccc1C2=O`, with 115%. Consider `CCC1CCCCN1C(=S)N/N=C(\C)c1ccccn1` (stereo not given), for which the growth was 19.7%. Under `O=[N+]([O-])c1ccc(C2N(Cc3ccc(Cl)cc3)CCN2Cc2ccc(Cl)cc2)cc1` stands 80.5%; under `OC(Cc1cc(CC(O)(C(F)(F)F)C(F)(F)F)nc(CC(O)(C(F)(F)F)C(F)(F)F)c1)(C(F)(F)F)C(F)(F)F`, 22.1%; under `CCCCN(CCCC)CCCCCCCCCCO`, 93.6%. Then `Oc1ccc2c(c1)CCc1ccccc1-2`, with 100%; and `Oc1c(Cl)cc(Cl)cc1C(c1cc(Cl)cc(Cl)c1O)C(Cl)(Cl)Cl`, with 13%; and `O=C(Nc1cccc(C(F)(F)F)c1)Oc1ccc(Cl)c2cccnc12`, with 72.2%. For `COc1c(C)c2c(c(O)c1C/C=C(\C)CCC(=O)O)C(=O)OC2`, the growth was 42%. Under `Nc1nc(N)c2cc(Sc3cccc(C(F)(F)F)c3)ccc2n1` stands 43.5%. Consider `COC1=CC(=O)c2c(O)c3c(c(O)c2C1=O)CC(C)(O)OC3` (stereo not given), for which the growth was 66.1%.

As to `Oc1c(Cl)cc(Cl)cc1C=NCC1CCC(CN=Cc2cc(Cl)cc(Cl)c2O)CC1` (stereo not given), the growth was 124%. Under `COC(=O)c1nc(=S)[nH]c(C(=O)OC)c1C(=O)c1ccc(Cl)c(Cl)c1` stands 106%; under `Oc1ccc(Nc2ccc3ccccc3c2)cc1`, 45.3%.

In the case of `CCOc1cc(F)c([N+](=O)[O-])cc1[N+](=O)[O-]`, the growth is 12.5%. Under `C=C1C(=O)OC2CC3(C)CCCC(C)C3=CC12` (stereo not given) stands -100% [100 µM] (active) and -97% [100 µM] (active); under `CCCOS(=O)(=O)c1ccccc1`, 102%; under `Oc1cc(Cl)ccc1Cc1ccc(Cl)cc1O`, 95.6%. Regarding `Cc1cc(C(=C2C=CC(=Nc3ccccc3)C=C2)c2ccc(Nc3ccccc3)cc2)ccc1N`, the growth was -64.7% (active). Take `C=CCO/N=C/c1cc(NC(=S)c2ccoc2C)ccc1Cl`: the growth is -93.7% [100 µM] (active) and -93.1% [100 µM] (active).

With `NC(=Nc1nc(-c2ccccn2)cc2ccccc12)c1ccccn1`, the growth was 31.5%. Then `CCN1/C(=C/C(C)=C/c2sc3ccc4ccccc4c3[n+]2CC)Sc2ccc3ccccc3c21`, with -97.3% (active); and `CN(C)c1ccc(C(C#N)(c2ccccc2)c2ccc(N(C)C)cc2)cc1`, with 71.8%. As to `CCOC(=O)NC(/C=C/c1ccccc1)NC(=O)OCC`, the growth is 100%. Under `CCOC(=O)C1(C)CCCC1N` (stereo not given) stands 98.7%; under `Cc1c(O)ccc(SC#N)c1C`, 107%. Then `O=[N+]([O-])C=C(c1ccccc1)c1ccccc1`, with 84.8%.
